PubChem BioAssay (NCI)
This is part of a sample that, as a whole, favours compounds with a hit. Of some 83,000 tested, about 20% had one in any assay.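 For each line, cells grew in 96-well plates with the test compound present at a single concentration for 48 hours.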 Unmarked numbers belong to inactive results. Activity calls are given as the source filed them. Rule for the calls: active = growth percent below 10; inactive = the rest.

Tests used:
Experiment in all cases: NCI-60 one-dose screen, 48 h (100 = growth as untreated, 0 = no growth, -100 = all killed)
Settings in all cases: 10 µM unless noted
[1] = test system: NCI-H23 lung
[2] = test system: NCI-H226 lung
[3] = test system: NCI-H322M lung
[4] = test system: HOP-62 NSCLC
[5] = test system: NCI-H460 lung
[6] = test system: HOP-92 NSCLC
[7] = test system: NCI-H522 lung
[8] = test system: A549/ATCC NSCLC
[9] = test system: 786-0 renal
[10] = test system: COLO 205 colon
[11] = test system: DU-145 prostate
[12] = test system: K-562 leukemia
[13] = test system: MALME-3M melanoma
[14] = test system: MDA-MB-231 breast
[15] = test system: RXF 393 renal
[16] = test system: SF-268 CNS
[17] = test system: SF-295 CNS
[18] = test system: SF-539 CNS
[19] = test system: UACC-257 melanoma
[20] = test system: M14 melanoma

SMILES	growth [1]	growth [2]	growth [3]	growth [4]	growth [5]	growth [6]	growth [7]	growth [8]	growth [9]	growth [10]	growth [11]	growth [12]	growth [13]	growth [14]	growth [15]	growth [16]	growth [17]	growth [18]	growth [19]	growth [20]
CCCCn1c(-c2ccc(C(=O)O/N=C(\N)c3ccc4c(c3)OCO4)cc2)nc(-c2ccccc2)c1-c1ccccc1	35.3%	49.9%	66.6%	79.7%	0.397% (active)	17.4%	-37.1% (active)	15.7%	41.9%	57.5%	46.4%	-5.48% (active)	55.6%	33.1%	34.7%	29.4%	61.4%	58.1%	79.9%	54.1%
CC[C@H]1OC(=O)[C@H](C)[C@@H](O[C@H]2C[C@@](C)(OC)[C@@H](O)[C@H](C)O2)[C@H](C)[C@@H](O[C@@H]2O[C@H](C)C[C@H](N(C)C)[C@H]2O)[C@](C)(O)C[C@H](C)CN(C)[C@H](C)[C@@H](O)[C@]1(C)O	93.7%	103%	104%	97.7%	102%	67.5%	104%	104%	91.7%	45.6%	109%	108%	92%	55.2%	85.5%	99.1%	108%	102%	124%	96.4%
COc1ccc(S(=O)(=O)N2CC3(COC3)C2)cc1NC(=O)c1[nH]c(C)c2c1CCCCC2=O	59.4%	53.3%	56.3%	40.6%	71.2%	48.2%	32.3%	62.6%	56.5%	37.5%	79.6%	45.1%	61.1%	47.1%	76%	78.1%	52.8%	45.3%	51.9%	58.1%
O=C1/C(=C/N2N=C(c3ccc4ccccc4c3)CC2c2ccccc2O)SC(=S)N1c1cccnc1 (stereo not given)	43.3%	31.7%	46%	25.2%	15.3%	77%	21.1%	18.8%	14%	27.3%	24.8%	10.9%	79.5%	53%	-8.6% (active)	31.9%	10.5%	-26.2% (active)	69.1%	7.17% (active)
Nc1ccc(-c2cc3c(Nc4ccc(Oc5cccc(C(F)(F)F)c5)c(Cl)c4)ncnc3s2)cc1	69.6%	69%	61.9%	90.2%	69.5%	87.8%	53.6%	51.4%	73.9%	91.3%	72.5%	24.9%	91.8%	95.1%	35.7%	66.1%	77.2%	74.5%	77%	86.6%
COc1ccc(-c2cc(C(=O)N=Nc3c(O)[nH]c4ccc(Br)cc34)no2)cc1	87%	86.3%	99%	90.5%	101%	96.7%	83.2%	103%	105%	114%	105%	96.5%	92.4%	92.8%	107%	99.4%	103%	95.9%	112%	98.9%
Cn1cccc1-c1nc2c3c(ccc2[nH]1)C(=O)c1ccccc1C3=O	85.3%	86.2%	81.8%	102%	87.2%	89%	73.6%	87.9%	103%	120%	101%	73.8%	90.5%	88.6%	93%	97.8%	97.9%	90.7%	94.3%	99.7%
O=C(N(c1ccccc1)c1ccccc1)n1ccc2nc(Cl)nc(Cl)c21	60.8%	53.9%	67.9%	45.5%	36.1%	52.3%	24.9%	56.2%	80.1%	77.7%	33.8%	42.8%	58.6%	71.4%	32.7%	66.3%	74.1%	68%	70.2%	69.9%
O=S(=O)(Nc1ccc(Br)c(Cl)c1)c1ccc(-c2cnc(C3CC3)o2)cc1	29.7%	55.3%	39.2%	32.6%	11.9%	40.8%	-17.7% (active)	24.9%	39%	-2.39% (active)	9.63% (active)	10.2%	30.9%	33.6%	-10.6% (active)	50.3%	5.84% (active)	-19.8% (active)	55.5%	5.11% (active)
COc1ccc(C(=O)c2sc3nc4c(c(-c5cccnc5)c3c2N)CCCC4)cc1OC	97.7%	86.3%	99.5%	80.7%	77.4%	-11.7% (active)	83%	82.2%	87.5%	94.6%	91.4%	15.2%	83.5%	38.3%	51%	64.9%	93.2%	73.4%	98.3%	118%
COc1ccc(/C=C/C(=O)c2cc(O)ccc2O)cc1	95.8%	94.5%	111%	114%	96.6%	70.6%	-23.6% (active)	78.6%	96.5%	99%	89.3%	66.4%	100%	77.4%	81.6%	84.4%	111%	88.4%	75.5%	105%
C#CCOc1ccc2ncnc(Nc3cccc(CNC(=O)C=C)c3)c2c1	104% [8.25 µM]	77.3% [8.25 µM]	105% [8.25 µM]	108% [8.25 µM]	101% [8.25 µM]	93.3% [8.25 µM]	91.9% [8.25 µM]	102% [8.25 µM]	93.1% [8.25 µM]	111% [8.25 µM]	108% [8.25 µM]	104% [8.25 µM]	109% [8.25 µM]	101% [8.25 µM]	79.4% [8.25 µM]	86.2% [8.25 µM]	102% [8.25 µM]	99.9% [8.25 µM]	106% [8.25 µM]	103% [8.25 µM]
COc1ccc(/C=C/c2nc3ccccc3nc2/C=C/c2ccc(OC)cc2)cc1	93.5%	90.2%	103%	104%	100%	92.3%	94%	93.9%	88.8%	97.4%	105%	101%	109%	111%	80.3%	99.5%	102%	89.8%	106%	93%
O=C1/C(=C/c2ccc(Cl)cc2)SC(=S)N1CCc1ccc(O)cc1	89.7%	96.1%	99.3%	99.9%	99.3%	73.7%	-30% (active)	87%	78.6%	110%	50.2%	96.9%	81.5%	84%	94.1%	85%	102%	80%	99.5%	104%
Cc1ccccc1COc1ccc(-c2ccnn2-c2ccc(Cl)cc2)cc1	76.6%	70.3%	96.9%	49.3%	58.3%	74.2%	29.1%	49.6%	82.8%	71.2%	88.1%	13.7%	67.2%	84.2%	60.3%	80.5%	53.1%	71.8%	75.7%	39%
